Experimental findings from PubChem BioAssay (NCI) are described below.

Among the test systems are NCI-H23 lung; NCI-H226 lung; NCI-H322M lung; HOP-62 NSCLC; NCI-H460 lung; NCI-H522 lung; A549/ATCC NSCLC; 786-0 renal; COLO 205 colon; DU-145 prostate; K-562 leukemia; MALME-3M melanoma; MDA-MB-231 breast; RXF 393 renal; SF-268 CNS; SF-295 CNS; SF-539 CNS; UACC-257 melanoma; M14 melanoma.
Common to all, as to assay: NCI-60 one-dose screen, 48 h (100 = growth as untreated, 0 = no growth, -100 = all killed)
Holding throughout (settings): 10 µM unless noted

About 83,000 compounds went through this panel and 20% of them were active in at least one assay; those are over-represented in the sample as a whole.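 Single-dose data. Exposure time 48 hours. Values below 10 considered active.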 A number with no mark means an inactive call. Calls of active or inactive are those of the source.

Regarding `COc1cc2c(c(OC)c1O)C(=O)C(OC)C(c1ccc(O)c(O)c1)O2` (configuration not stated), the growth in the assay with NCI-H23 lung is 24.7%; with NCI-H226 lung, 16.8%; with NCI-H322M lung, 37%; in the assay on HOP-62 NSCLC, 42.3%; in the assay on NCI-H460 lung, 4.55% (active); in the assay on NCI-H522 lung, -11.9% (active). Further, the growth with A549/ATCC NSCLC was 17.7%; with 786-0 renal, 17%; with COLO 205 colon it was 88%; in the assay with DU-145 prostate, 5.45% (active); with K-562 leukemia it was 6.8% (active); in the assay with MALME-3M melanoma, 52.2%. Moreover, the growth with MDA-MB-231 breast was -8.18% (active); in the assay on RXF 393 renal it was 17.1%; in the assay on SF-268 CNS, 24.6%; with SF-295 CNS it was -6.27% (active); in the assay with SF-539 CNS it was -23% (active); in the assay on UACC-257 melanoma, 69.1%. Moreover, the growth with M14 melanoma is -3.36% (active).

As for `CCN(CC)c1ccc(/C=N/N=C(N)N)cc1`, the growth was 65.7% in the assay on NCI-H23 lung; 84.5% in the assay on NCI-H226 lung; 87.7% in the assay with NCI-H322M lung; 54.8% in the assay on HOP-62 NSCLC; 23.3% with NCI-H460 lung; 27.1% with NCI-H522 lung. The growth in the assay with A549/ATCC NSCLC is 44.6%; in the assay on 786-0 renal it was 72.4%; with COLO 205 colon, 30.2%; in the assay with DU-145 prostate, 55.5%; in the assay with K-562 leukemia, 26.3%; in the assay on MALME-3M melanoma it was 58.9%. In addition, the growth with MDA-MB-231 breast is 66%; in the assay with RXF 393 renal, 68%; in the assay with SF-268 CNS, 45.7%; in the assay on SF-295 CNS, 27.8%; in the assay with SF-539 CNS, 51.8%; in the assay with UACC-257 melanoma it was 47.9%. Besides, in the assay with M14 melanoma, the growth was 42.4%.

For `Cc1ccc(OC2=C(C#N)C(=N)N3C(=NN2)Sc2c(C)ccc(C)c23)cc1`, the growth is 85.3% in the assay with NCI-H23 lung; 93.4% in the assay on NCI-H226 lung; 102% with NCI-H322M lung; 99.6% in the assay on HOP-62 NSCLC; 100% with NCI-H460 lung; 90.4% with NCI-H522 lung. In addition, the growth in the assay with A549/ATCC NSCLC is 98.6%; in the assay with 786-0 renal it was 110%; in the assay with COLO 205 colon, 106%; with DU-145 prostate it was 122%; in the assay on K-562 leukemia, 98%; in the assay with MALME-3M melanoma, 120%. Also, the growth in the assay with MDA-MB-231 breast was 95.4%; with RXF 393 renal it was 106%; with SF-268 CNS, 113%; in the assay on SF-295 CNS, 96.7%; with SF-539 CNS it was 102%; with UACC-257 melanoma it was 108%. For the same compound, the growth with M14 melanoma is 109%.

For the compound `CNCCCn1c2c(c3ccc(Cl)cc3c1=O)C(=O)c1cc(OC)cnc1-2`, the growth is 34% in the assay with NCI-H23 lung; 43% in the assay on NCI-H226 lung; 61.8% in the assay with NCI-H322M lung; 17.6% with HOP-62 NSCLC; -77.3% (active) in the assay with NCI-H460 lung; 10.1% in the assay with NCI-H522 lung. Further, the growth in the assay on A549/ATCC NSCLC was -88.5% (active); in the assay on 786-0 renal, -85.1% (active); with COLO 205 colon it was 51.9%; with DU-145 prostate it was -85.2% (active); with K-562 leukemia, -66% (active); in the assay with MALME-3M melanoma, 72.8%. Moreover, the growth was 77.3% in the assay on MDA-MB-231 breast; 61.2% in the assay on RXF 393 renal; 34.7% with SF-268 CNS; 14.6% in the assay on SF-295 CNS; 29.1% in the assay on SF-539 CNS; 56.9% with UACC-257 melanoma. The growth in the assay with M14 melanoma was 36%.

On to `O=C1/C(=C/c2cc(F)cc(F)c2)Cc2cc(F)cc(F)c21`, for which the growth is 101% in the assay on NCI-H23 lung; 91.4% with NCI-H226 lung; 75.9% in the assay with NCI-H322M lung; 95.1% in the assay on HOP-62 NSCLC; 103% in the assay with NCI-H460 lung; 83.3% with NCI-H522 lung. For the same compound, the growth with A549/ATCC NSCLC is 102%; in the assay on 786-0 renal, 99.8%; in the assay on COLO 205 colon it was 107%; with DU-145 prostate it was 104%; with K-562 leukemia it was 83.8%; with MALME-3M melanoma, 86%. Besides, the growth is 95.1% in the assay on MDA-MB-231 breast; 93.1% in the assay on RXF 393 renal; 91.4% with SF-268 CNS; 95% in the assay on SF-295 CNS; 89.8% in the assay with SF-539 CNS; 113% with UACC-257 melanoma. Moreover, the growth in the assay with M14 melanoma is 82.6%.

For `CC(C)OC1OC(OC(C)C)C(OC(C)C)OC1OC(C)C` (configuration not stated), the growth in the assay with NCI-H23 lung was 94.9%; in the assay with NCI-H226 lung, 99.9%; in the assay on NCI-H322M lung, 98.1%; with HOP-62 NSCLC, 123%; in the assay with NCI-H460 lung, 104%; in the assay with NCI-H522 lung it was 70.9%. For the same compound, the growth in the assay on A549/ATCC NSCLC was 92.4%; in the assay on 786-0 renal, 99.4%; in the assay on COLO 205 colon, 112%; in the assay with DU-145 prostate, 112%; with K-562 leukemia, 92.5%; with MALME-3M melanoma, 119%. For the same compound, the growth in the assay on MDA-MB-231 breast is 91.8%; in the assay with RXF 393 renal, 127%; in the assay with SF-268 CNS it was 96.5%; in the assay with SF-295 CNS, 109%; with SF-539 CNS, 105%; with UACC-257 melanoma it was 92.2%. Moreover, the growth with M14 melanoma was 99.2%.

With `CC(C)c1cccc(C#N)c1`, the growth was 92.8% in the assay with NCI-H23 lung; 101% in the assay with NCI-H226 lung; 109% in the assay with NCI-H322M lung; 111% in the assay on HOP-62 NSCLC; 103% with NCI-H460 lung; 107% with NCI-H522 lung. The growth was 93.5% in the assay with A549/ATCC NSCLC; 102% in the assay with 786-0 renal; 115% in the assay on COLO 205 colon; 104% in the assay with DU-145 prostate; 109% with K-562 leukemia; 113% in the assay with MALME-3M melanoma. The growth was 102% with MDA-MB-231 breast; 102% with RXF 393 renal; 107% with SF-268 CNS; 107% in the assay on SF-295 CNS; 109% with SF-539 CNS; 93.4% in the assay on UACC-257 melanoma. For the same compound, the growth in the assay with M14 melanoma is 95.2%.

Turning to `C=CCN1C(=O)/C(=c2\sc3n(c2=O)C2C(NN=3)N(CC)C(=O)N2CC)c2ccccc21` (configuration not stated), the growth with NCI-H23 lung is 26.7%; with NCI-H226 lung, 62.7%; in the assay on NCI-H322M lung, 49.4%; with HOP-62 NSCLC it was 32.4%; in the assay on NCI-H460 lung, 9.1% (active); with NCI-H522 lung, -15.9% (active). Moreover, the growth in the assay on A549/ATCC NSCLC was 23.9%; in the assay with 786-0 renal, 32.3%; in the assay on COLO 205 colon, -14.2% (active); in the assay on DU-145 prostate, 17%; in the assay with K-562 leukemia, 10%; with MALME-3M melanoma it was 66%. Further, the growth in the assay with MDA-MB-231 breast was 47.1%; in the assay with RXF 393 renal, 7.25% (active); with SF-268 CNS, 47.3%; in the assay on SF-295 CNS, 12.9%; in the assay with SF-539 CNS, 4.08% (active); in the assay on UACC-257 melanoma, 63.3%. Moreover, in the assay on M14 melanoma, the growth is 14.4%.
